# Data reported in the supplement of paper PMC10981050.
# Where “and” joins values, the source holds several entries; their conditions need not be identical. Identical values can stand only once. Counter-ions that a name gives are not always drawn.
# Legend:
# Assay in all cases: cell viability relative to vehicle control; higher = less cytotoxic
# Conditions in all cases: 10 µM
# K562 = system: K562
# Method in brief: (§1)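 Mutant clones made by CRISPR editing and their isogenic wild-type counterparts, from four leukaemia lines, were exposed to a single 10 µM dose of each library compound for 48 h. The supernatant was then removed and CellTiter-Glo luminescence was read. Viability was reported as percent of the on-plate vehicle control.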
# MARIMO = system: MARIMO
# Method in brief: as §1
# MOLM14 = system: MOLM14
# Method in brief: as §1
# OCI-AML2 = system: OCI-AML2
# Method in brief: as §1
Compound,cell viability (K562; SRSF2 genotype: SRSF2 P95H/wt),cell viability (K562; SRSF2 genotype: SRSF2 wt/wt),cell viability (MARIMO; SRSF2 genotype: SRSF2 P95H/wt),cell viability (MARIMO; SRSF2 genotype: SRSF2 wt/wt),cell viability (MOLM14; SRSF2 genotype: SRSF2 P95H/wt),cell viability (MOLM14; SRSF2 genotype: SRSF2 wt/wt),cell viability (OCI-AML2; SRSF2 genotype: P95H/wt),cell viability (OCI-AML2; SRSF2 genotype: wt/wt)
CN(CCNCc1cn(Cc2ccc(Cl)cc2)nn1)CCNc1ccnc2cc(Cl)ccc12,2.31% and 5.3%,6.48%,28.8%,34.4%,2.79%,0.55%,0.39%,0.68%
CO[C@H]1CC[C@H](N2C(=O)CNc3ncc(-c4ccc(C(C)(C)O)nc4)nc32)CC1,27.9% and 28%,29.7%,36.3%,32.3%,28.1%,24.1%,26%,29.6%
CCn1c(=O)c(-c2ccc(Cl)cc2Cl)cc2cnc(Nc3ccc(N4CCNCC4)c(F)c3)nc21,1.46% and 1.57%,3.22%,4.24%,2.21%,0.53%,0.81%,0.95%,1.2%
O=C(Nc1ccc(Oc2ccc(Cl)cc2)c(Cl)c1)c1cc(I)cc(I)c1O [Rafoxanide],85.2% and 95.8%,97.9%,101%,111%,80.4%,108%,105%,101%
CC[C@H]1OC(=O)[C@H](C)[C@@H](O[C@H]2C[C@@](C)(OC)[C@@H](O)[C@H](C)O2)[C@H](C)[C@@H](O[C@@H]2O[C@H](C)C[C@H](N(C)C)[C@H]2O)[C@](C)(O)C[C@@H](C)CN(C)[C@H](C)[C@@H](O)[C@]1(C)O [Azithromycin Dihydrate],86.8% and 80.4%,82.7%,86%,83.7%,86.8%,93.3%,77.9%,88%
Cc1[nH]c2ccccc2c1CCNC(=O)c1cccs1,92% and 93.8%,100%,90%,97.2%,106%,99.4%,94.5%,97.4%
"CN(C)CCOc1ccc(/C(=C(/CCCl)c2ccccc2)c2ccccc2)cc1 [Toremifene Citrate (Fareston, Acapodene)]",64.7% and 56.1%,71.9%,53.7%,65.5%,56%,55.7%,60%,51.7%
CC(C)(F)C[C@H](N[C@@H](c1ccc(-c2ccc(S(C)(=O)=O)cc2)cc1)C(F)(F)F)C(=O)NC1(C#N)CC1 [Odanacatib (MK 0822)],98.7% and 103%,93.4%,94.5%,102%,104%,104%,101%,102%
O=C(O)Cc1cccc(OCCCN(Cc2cccc(C(F)(F)F)c2Cl)CC(c2ccccc2)c2ccccc2)c1,98.2% and 93.9%,92.9%,97.9%,113%,88.6%,96.7%,90.9%,98.5%
CCOC(C)OCCc1ccccc1 (stereo unspecified) [Efetaal],105% and 100%,108%,97.8%,99.3%,107%,107%,104%,98.9%
O=C(O)CCc1c[nH]c2ccccc12 [3-Indolepropionic acid],92.7% and 95.1%,102%,98.8%,96.4%,97.8%,96.9%,103%,98.3%
CN[C@H]1CN(c2ccc3c(=O)c(C(=O)O)cn(-c4nccs4)c3n2)C[C@@H]1OC [Voreloxin (SNS-595) hydrochloride],74% and 88.4%,79.8%,20.8%,36%,21.3%,7.31%,15.6%,19.9%
N#Cc1ccc(Oc2ccc3c(c2)COB3O)cc1 [Crisaborole (AN2728)],93.3% and 84%,90.8%,73.8%,72.9%,68.2%,77.7%,90%,79.3%
CC(=N)NCc1cccc(CN)c1,103% and 97.3%,91.8%,96.3%,100%,95.6%,97.8%,95.4%,101%
CCc1ccc(-c2nc(CSCC(=O)NCCc3ccccc3)c(C)o2)cc1,89.7% and 94%,94.9%,84.1%,99.9%,87.5%,96.8%,74.5%,91.2%
c1cncc(-c2cn[nH]n2)c1,78.5% and 56.7%,64.2%,88.4%,96.6%,88.6%,99.2%,31.8%,34.6%
O=C1CC(c2ccc(O)cc2)Oc2cc(O)ccc21 (stereo unspecified) [Liquiritigenin],99.3% and 104%,106%,116%,93.6%,99.8%,104%,121%,99.3%
CN1CCC(=C2c3ccccc3CCc3cccnc32)CC1 [Azatadine dimaleate],100% and 108%,94.1%,92.2%,102%,91.9%,100%,88%,99%
Nc1nc(NC2CC2)cc(-c2cccc(Cl)c2Cl)n1,26.5% and 36.8%,41.5%,41.3%,38%,34.5%,21.5%,60.8%,48.5%
C[C@@H](NCCCc1cccc(C(F)(F)F)c1)c1cccc2ccccc12 [AMG-073 HCl (Cinacalcet hydrochloride)],21.9% and 38.4%,19.4%,57.1%,50.4%,27%,24.2%,1.48%,10.2%
C[C@@H](O[C@H]1OCCN(Cc2n[nH]c(=O)[nH]2)[C@H]1c1ccc(F)cc1)c1cc(C(F)(F)F)cc(C(F)(F)F)c1 [Aprepitant (MK-0869)],52.7% and 46%,56.8%,73%,56.1%,56.2%,64.3%,45.8%,56.8%
COc1cc2nc(N3CCN(C(=O)C4CCCO4)CC3)nc(N)c2cc1OC (stereo unspecified) [Terazosin HCl Dihydrate],101% and 95.7%,97%,101%,105%,99.1%,96.2%,94.8%,103%
